Assay results taken from PubChem BioAssay AID1963321 (National Center for Advancing Translational Sciences (NCATS), 2024).
Records with an inconclusive call do not appear. The call rests on the fitted dose curve.

The compounds below were run against cAMP-dependent protein kinase catalytic subunit alpha (Homo sapiens) (UniProt P17612) (assay: Protein Kinase A (PKA-HiBiT) enzymatic inhibition screen - Functional assay). Conditions: luminescence; series mostly up to 57.5 µM; activity change, negative = inhibition: at the top concentration.
Method in brief: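 Kinase-Glo Plus luminescence reported remaining ATP after a 3 h room-temperature kemptide phosphorylation. The reaction used 10 nM PKA-N-HiBiT and 87.5 uM ATP, after 30 min compound preincubation; DMSO neutral, H-89 positive.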

Activity change, negative = inhibition, inactive:
CCN1C(=O)CNc2ncc(-c3ccc(-c4ncn[nH]4)nc3C)nc21 6.55%
Cc1cccc(C)c1-n1c(=O)c2cnc(Nc3ccc(N4CCN(C)CC4)cc3)nc2n2c3ccccc3nc12 8.73%
C=CC(=O)Nc1cc2c(Nc3ccc(F)c(Cl)c3)ncnc2cc1OCCCN1CCOCC1 9.13%
Cc1sc2c(c1C)C(c1ccc(Cl)cc1)=N[C@@H](CC(=O)Nc1ccc(OCCOCCOCCOCCNc3cccc4c3C(=O)N(C3CCC(=O)NC3=O)C4=O)cc1)c1nnc(C)n1-2 (stereo not given in full) 8.8%
COc1ccccc1-c1c[nH]c2ncc(-c3cncc(C(=O)N(C)C)c3)cc12 8.63%
COc1cc2c(cc1OC)-c1[nH]nc(Nc3cccc(F)c3)c1C2 9.15%
Cc1ccc(-n2nc(C(C)(C)C)cc2NC(=O)NCc2cc(F)ccc2Oc2ccc3c(cnn3CCO)c2)cc1 9.17%
Cc1[nH]nc2ncc(C(=O)N3CCC[C@H]3c3ccc(Cl)cc3)cc12 8.86%
N#Cc1cccc(-c2c[nH]c3ncnc(N4CCOCC4)c23)c1 8.15%
O=C(NOCC(O)CO)c1cc(Br)c(F)c(F)c1Nc1ccc(I)cc1F (stereo not given) 8.81%
Cc1nc2ccc(-n3ncc(C(=O)c4cc5ccccc5[nH]4)c3N)cc2[nH]1 6.67%
Nc1ncnc2c1c(-c1cnc3[nH]ccc3c1)nn2C1CCCC1 5.45%
CCNC(=O)Nc1ccc(-c2nc3c(c(N4CCOC[C@@H]4C)n2)CCN(c2ncccn2)C3)cc1 9.16%
O=C(NC1CCNCC1)c1[nH]ncc1NC(=O)c1c(Cl)cccc1Cl 9.1%
Cc1ncc(NC(=O)c2ccc(CN3CCN(C)CC3)c(C(F)(F)F)c2)cc1Nc1nccc(-c2cccnc2)n1 8.99%
Cc1ccc(NC(=O)N2CCN(c3nc(N)nc4sc(-c5cccnc5)nc34)CC2)cc1 9.15%
CN1CCN(CCOc2cc(OC3CCOCC3)c3c(Nc4c(Cl)ccc5c4OCO5)ncnc3c2)CC1 7.41%
O=c1cc(N2CCOCC2)nc2c3ccccc3ccn12 7.64%
C[C@@H](NC(=O)c1ncnc(N)c1Cl)c1ncc(C(=O)Nc2cc(C(F)(F)F)c(Cl)cn2)s1 9%
CCN1CCN(Cc2ccc(NC(=O)Nc3ccc(Oc4cc(NC)ncn4)cc3)cc2C(F)(F)F)CC1 -25.1%
CNc1ncc2cc(-c3cc(NC(=O)NCCC(C)(C)C)c(F)cc3C)c(C)nc2n1 9.18%
Cc1ccccc1-n1c([C@H](C)Nc2nc(N)nc3nc[nH]c23)nc2cccc(C)c2c1=O 9.05%
Cn1cc(-c2cc3c(N4CCN(c5ncc([C@@](C)(N)c6ccc(F)cc6)cn5)CC4)ncnn3c2)cn1 8.24%
Cc1nc(NC(=O)N2CCC[C@H]2C(N)=O)sc1-c1ccnc(C(C)(C)C(F)(F)F)c1 7.59%
NC(=O)c1cccc(-c2cc(Nc3ccc(OC(F)(F)F)cc3)ncn2)c1 7.55%
COC(=O)Nc1ccc(-c2nc(N3CCOCC3)c3cnn(C4CCN(C(=O)OC)CC4)c3n2)cc1 8.89%
CO[C@H]1/C=C/O[C@@]2(C)Oc3c(C)c(O)c4c(O)c(c(/C=N\N5CCN(C6CCCC6)CC5)c(O)c4c3C2=O)NC(=O)/C(C)=C\C=C\[C@H](C)[C@H](O)[C@@H](C)[C@@H](O)[C@@H](C)[C@H](OC(C)=O)[C@@H]1C 8.13%
S=C(NCc1ccc2c(c1)OCO2)N1CCN(c2ncnc3c2oc2ccccc23)CC1 8.32%
O=C1C(c2c(O)[nH]c3ccccc23)=Nc2ccccc21 9.08%
COc1cc2c(Oc3ccc(NC(=O)C4(C(=O)Nc5ccc(F)cc5)CC4)cc3F)ccnc2cc1OCCCN1CCOCC1 9.04%
CN1CCN(CCCNc2ncc(Cl)c(-c3cc4c(C(=O)NC5CC5)cccc4s3)n2)CC1 8.28%
COc1cc2ncnc(Oc3cccc(NC(=O)Nc4cc(C(C)(C)C(F)(F)F)on4)c3)c2cc1OC 8.13%
O=C(Nc1ccc(OC(F)(F)F)cc1)c1sccc1NCc1ccnc2ccccc12 8.4%
CC[C@@](C)(Nc1ccnc(-c2c[nH]c3ncccc23)n1)C(=O)NCC(F)(F)F -2.08%
O=C(NCCO)c1cccc(-c2cc(Nc3ccc(OC(F)(F)F)cc3)ncn2)c1 9.23%
